Experimental findings from PubChem BioAssay (NCATS) are described below.

Results filed as inconclusive are left out. Entries that show only a call come without a potency. Active and inactive are the calls of the source. Calls follow the shape of the dose curve; as a rule, active = well fitted inhibition curve with a large enough effect; inconclusive = small, poorly fitted or top-dose-only effect; inactive = flat fitted curve, though single readings scatter. Where a SMILES comes first, the peptide text is derived from it. The star is where a group is joined. AFC = O=c1cc(C(F)(F)F)c2ccc(N*)cc2o1

For this assay, the target named is Calcium and integrin-binding protein 1 (Homo sapiens) (UniProt Q99828). The assay is described as follows: Primary qHTS for Identification of Calcium Integrin Binding Protein 1 (CIB1) Competitor (AID 1508620).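 Also: GST tagged CIB1 binding a fluorescein labelled alphaIIb integrin peptide tracer; top concentration of the series differs between compounds.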 To be noted: CIB1-GST / FITC-alphaIIb peptide fluorescence polarization; series mostly up to 57.7 µM. In outline: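 Fluorescence polarization competition: CIB1-GST (1 uM final) preincubated with compound 15 min at room temperature, then FITC-labeled alphaIIb peptide (100 nM final) added for another 15 min. Polarization read at Ex 480/Em 540.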
Calcium and integrin-binding protein 1 (Homo sapiens), sequence (Q99828 whole entry, looked up): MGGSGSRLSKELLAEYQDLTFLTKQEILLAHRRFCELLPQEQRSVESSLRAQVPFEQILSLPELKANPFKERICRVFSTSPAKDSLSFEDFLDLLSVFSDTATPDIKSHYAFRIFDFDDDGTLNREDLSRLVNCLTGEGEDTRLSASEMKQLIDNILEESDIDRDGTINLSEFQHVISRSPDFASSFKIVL
(In qHTS, concentration-response curves come from the screen itself.)
Consider `CC(C)C(=O)c1cn(CC(=O)COc2ccc(Oc3ccccc3)cc2)c2ccc(C(=O)O)cc12`, for which the Potency entry was “inactive”. With `CC(=O)N[C@@H](CC(C)C)C(=O)N[C@@H](CCC(=O)O)C(=O)N[C@@H](CCC(=O)O)C(=O)N[C@@H](CC(=O)O)C(=O)Nc1ccc2c(C(F)(F)F)cc(=O)oc2c1` (Ac-LEED-{AFC}), the Potency result was “inactive”. For the compound `C/C=C/C1=CC2=CC(=O)C(C)(O)C(OC(=O)c3c(C)cc(O)cc3O)C2CO1` (configuration not stated), the Potency result is “inactive”. The same measure, in the same setting: to `CC1(C)CCC(C)(C)c2cc([C@@H](O)C(=O)Nc3ccc(C(=O)O)cc3F)ccc21` belongs “inactive”.

Regarding `Cc1nc2c(-c3cnc(N)nc3)nc(N3CCOCC3)nc2n1C(C)C`, the Potency result is “inactive”.

As to `C=C[C@H]1[C@H](O[C@@H]2O[C@H](CO)[C@@H](O)[C@H](O)[C@H]2O)OC=C(C(=O)OC)[C@H]1C[C@@H]1N[C@H](C(=O)O)Cc2c1[nH]c1ccccc21`, the Potency result was “inactive”.

For `C/C=C1/[C@H](O[C@@H]2O[C@H](CO)[C@@H](O)[C@H](O)[C@H]2O)OC=C(C(=O)OC)[C@H]1CC(=O)O[C@@H]1O[C@H](CO)[C@@H](O)[C@H](O)[C@H]1O`, the Potency entry is “inactive”. Regarding `O=c1c2cccnc2n(-c2cccc([N+](=O)[O-])c2)c(=O)n1Cc1ccncc1`, the Potency entry was “inactive”. On the same count and under the same terms, to `CC(=O)O[C@H](C[C@@H](C)[C@H]1C(=O)[C@H](O)[C@@]2(C)[C@@H]3CCC4C(C)(C)[C@@H](O[C@@H]5OC[C@H](O)[C@H](O)[C@H]5O)CC[C@@]45C[C@@]35CC[C@]12C)[C@@H]1OC1(C)C` (some centres not stated) belongs “inactive”. In the case of `CC1OC(O[C@H]2[C@@H](O)C[C@@]3(C)C([C@H](O)C[C@]4(C)C3CC=C3C5CC(C)(C)CC[C@]5(C(=O)OC5OC(CO)C(O)C(O)C5OC5OCC(OC6OCC(OC7OCC(O)C(O)C7O)C(O)C6O)C(OC6OCC(O)(CO)C6O)C5O)CC[C@]34C)[C@]2(C)CO)C(O)C(O)C1O` (some centres not stated), the activity change, negative = inhibition is -4.55% [at 12.4 µM] (inactive).

Consider `CC1=C(CC(=O)O)c2cc(F)ccc2C1=Cc1ccc(S(C)(=O)=O)cc1`, for which the Potency result is “inactive”.

Turning to `N#CC1C(=O)Nc2scc(-c3ccc(-c4ccccc4O)cc3)c2C1=O` (configuration not stated), the Potency result was “inactive”.

`O=C(O)Cc1nn(Cc2nc3cc(C(F)(F)F)ccc3s2)c(=O)c2nccnc12`: the Potency entry was “inactive”. In the case of `C[C@]12C=CC(=O)C=C1CC[C@@H]1[C@@H]2[C@@H](O)C[C@@]2(C)[C@H]1CC[C@]2(O)C(=O)COC(=O)CCC(=O)O`, the Potency result was “inactive”. In the case of `COc1cccc(-n2nc(C(=O)O)cc2-c2ccc(C3CCCCC3)c(Cl)c2)c1`, the Potency result is “inactive”.

As for `COc1cccc2c1CCC[C@H]2CN(C)CCc1ccc2ccoc2c1`, the Potency result was “inactive”. In the case of `CC1[C@@H](O)[C@@H](O)C2[C@]3(C)C(C[C@H]4OC(=O)[C@H](O)[C@]1(O)[C@@]24C)C(C)(O)C[C@H](O)[C@H]3O` (some centres not stated), the Potency entry was “inactive”. `C=C1CCC2C(C)(CO[C@@H]3O[C@H](CO)[C@@H](O)[C@H](O)[C@H]3O)C(O)CCC2(C)C1C(=O)CC1=CCOC1=O` (some centres not stated): the Potency result was “inactive”. Consider `CO[C@@H]1CC[C@H](OC[C@]2(COC(=O)c3ccc(C)[nH]3)[C@H](OC(C)=O)CC[C@@]3(C)[C@@H]4CC=C(C)[C@@H](C5=C(O)C(=O)OC5O)[C@]4(C)CC[C@@H]32)O[C@H]1C` (some centres not stated), for which the Potency result was “inactive”. In the case of `NS(=O)(=O)OC[C@@H]1C[C@@H](n2ccc3c(N[C@H]4CCc5ccccc54)ncnc32)C[C@@H]1O`, the Potency result was “inactive”.

Turning to `CC1=CC(=O)OC(C)(CC(C)(O)C(=O)O)C1` (configuration not stated), the Potency result was “inactive”. For `CC(=O)OC[C@]1(O)[C@H]2[C@H](OC(=O)CC(C)C)OC=C(CO[C@@H]3O[C@H](CO)[C@@H](O)[C@H](O)[C@H]3O)[C@H]2C[C@@H]1O`, the Potency result is “inactive”. For `O=C(O)c1n[nH]c2c1C[C@H]1C[C@@H]21`, the Potency result is “inactive”.

`C/C=C/C=C/C=C/C(=O)O[C@@H]1[C@@H](OC)C2=C(C(=O)N(C(C)C(=O)O)C2)[C@@]2(C)CCCC(C)(C)[C@H]12` (some centres not stated): the Potency result is “inactive”. Take `CCS(=O)(=O)N1CCC([C@@H](C)n2c(C)c(C(=O)NCc3c(OC)cc(C)[nH]c3=O)c3ccccc32)CC1`: the Potency entry was “inactive”. With `CN1CC[C@@H](NC(=O)Nc2ccc(C#N)cc2)C[C@@H]1c1nc2ccccc2[nH]1`, the Potency entry is “inactive”. On to `CC[C@H]1OC(=O)[C@H](C)[C@@H](O[C@H]2C[C@@](C)(OC)[C@@H](O)[C@H](C)O2)[C@H](C)[C@@H](O[C@@H]2O[C@H](C)C[C@H](N(C)C)[C@H]2O)[C@@](C)(O)C[C@@H](C)[C@@H]2N[C@@H](COCCOC)OC([C@H]2C)[C@]1(C)O`, for which the Potency result was “inactive”.
